These results are taken from PubChem BioAssay AID1851 (National Center for Advancing Translational Sciences (NCATS), 2009).

The whole screen tested about 16,000 compounds, of which about 5,700 (36%) were called active. About 24% were inconclusive and are not listed. The list shows a part of the results. Values without a mark were called inactive. Calls follow the shape of the dose curve; as a rule, active = well fitted curve in the direction sought with a large enough effect; inconclusive = small, poorly fitted or top-dose-only effect, or effect the other way; inactive = no such curve, though single readings can be large or run the other way.
% is scaled to controls: 0 for no effect and ±100 for the full control effect.

Chain of Cytochrome P450 1A2 (Homo sapiens) (P05177 whole entry, looked up): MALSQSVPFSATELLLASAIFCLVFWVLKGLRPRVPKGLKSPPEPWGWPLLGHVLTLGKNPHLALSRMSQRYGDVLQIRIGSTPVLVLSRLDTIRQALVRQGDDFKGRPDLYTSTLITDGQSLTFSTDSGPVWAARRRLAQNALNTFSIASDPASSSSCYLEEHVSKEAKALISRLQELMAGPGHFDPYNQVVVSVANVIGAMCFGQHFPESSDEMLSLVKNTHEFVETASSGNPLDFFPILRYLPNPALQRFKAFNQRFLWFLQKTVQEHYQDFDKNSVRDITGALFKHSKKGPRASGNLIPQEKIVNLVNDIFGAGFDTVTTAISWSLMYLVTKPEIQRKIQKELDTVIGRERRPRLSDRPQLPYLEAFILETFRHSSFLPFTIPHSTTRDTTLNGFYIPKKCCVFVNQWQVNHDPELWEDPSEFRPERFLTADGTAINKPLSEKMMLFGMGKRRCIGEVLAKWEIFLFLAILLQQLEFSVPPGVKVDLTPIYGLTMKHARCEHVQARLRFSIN

This assay concerns the target Cytochrome P450 1A2 (Homo sapiens) (UniProt P05177). Put plainly: Cytochrome panel assay with activity outcomes. Particulars: recombinant CYP, pro-luciferin dealkylation, luminescence, p450-cyp1a2; series mostly up to 57.1 µM; activity, negative = inhibition: at the top concentration.
For `C[C@@H]1O[C@H]2C3=C(C(=O)[C@H]4O[C@@H]4[C@H]3O)[C@@H]1[C@@H]1[C@@H](C)OC=C3[C@H](O)[C@H]4O[C@@H]4/C(=N\OCc4ccccc4)[C@]312`, the activity, negative = inhibition is -0.558% [at 11.4 µM]. Turning to `Cc1ccc(-n2c(O)c(/C=N/n3cnnc3)c3ccccc3c2=O)cc1`, the AC50 (in general, the concentration at which the activity in the assay is half-maximal) is 17.8 µM (active). For `CCSc1ncnc2c1sc1nc(-c3ccco3)c3c(c12)CC(C)(C)OC3`, the “activity, negative = inhibition” value was -15.2%. The same measure, in the same setting: with `Cc1ccc(C)c(NC(=O)Cn2nnc(C(=O)NCc3cccs3)c2N)c1` the figure was 1.98%.

Consider `O=C1CCCc2ccccc2N1Cc1ccccc1Cl`, for which the AC50 was 14.1 µM (active). With `CCOC(=O)c1ccc(NC(=O)C2(c3ccc(OC)cc3)CCOCC2)cc1`, the “activity, negative = inhibition” value was -4.73%. Turning to `Cc1ccc(OCCCn2c(=O)sc3ccccc32)cc1`, the “activity, negative = inhibition” value was -65.4%. Turning to `O=C1C2CCCN2C(c2ccc(F)cc2)N1c1nccs1` (stereo not drawn), the concentration at half-maximal activity (AC50) was 3.16 µM (active). Consider `CCCS(=O)(=O)N1CCCC(C(=O)NCCN(C)Cc2ccccc2)C1` (stereo not drawn), for which the “activity, negative = inhibition” value was -18.5%. Turning to `CN(C)c1ncc2ncc(=O)n(CCc3ccccc3)c2n1`, the AC50 was 0.794 µM (active). For the molecule `O=C(O)c1cccc(C(=O)O)c1S(=O)Cc1ccccc1` (stereo not drawn), the “activity, negative = inhibition” value is -2.43% [at 11.4 µM]. For the molecule `CCCNC(=S)Nc1ccc(Br)cc1`, the concentration at half-maximal activity (AC50) was 7.08 µM (active). `O=c1onc(-c2cccs2)n1Cc1ccccc1`: the AC50 is 2.24 µM (active). Take `CCCCC(=O)NCCc1c(Cc2ccccc2)[nH]c2ccccc12`: the AC50 is 3.16 µM (active). The same measure, in the same setting: with `CCOC(=O)CSC1=NC(=O)/C(=C\c2ccc(OC(C)=O)cc2)S1` the figure was 25.1 µM (active). Consider `COc1ccc(C(=O)NC2(C(F)(F)F)C(=O)Nc3c2c(=O)[nH]c(=O)n3CCc2ccc(OC)c(OC)c2)cc1` (stereo not drawn), for which the “activity, negative = inhibition” value was -2.71%. `O=C(c1csnn1)N1CCC2(CCN(Cc3ccccc3)CC2)CC1`: the “activity, negative = inhibition” value was 4.19%. Turning to `Cc1cc(C(=O)N/N=C/c2cccc([N+](=O)[O-])c2)c(C)o1`, the AC50 was 1.41 µM (active). Turning to `C#CCSc1nncn1C(=O)/C=C/c1ccccc1`, the AC50 is 15.8 µM (active). Still for that read-out and setting: with `O=C(CCCNS(=O)(=O)c1cccc2nsnc12)NCCc1ccccc1` the figure was 25.1 µM (active). As to `O=C(CC(c1ccccc1)c1ccccc1)NCC1CCCO1` (stereo not drawn), the “activity, negative = inhibition” value is 0.353%. Turning to `CCOC(=O)c1ccc(S(=O)(=O)N2CCN(C)CC2)cc1`, the “activity, negative = inhibition” value is -6.34%. On the same count and under the same terms, for `COCCn1c(Cc2ccccc2)nnc1SCc1nc2ccccc2c(=O)[nH]1` the value was -4.28%; for `CC(C)(C)c1cc2c(O)c(c1)Cc1cc(C(C)(C)C)cc(c1O)Cc1cc(C(C)(C)C)cc(c1O)Cc1cc(C(C)(C)C)cc(c1O)Cc1cc(C(C)(C)C)cc(c1O)Cc1cc(C(C)(C)C)cc(c1O)Cc1cc(C(C)(C)C)cc(c1O)Cc1cc(C(C)(C)C)cc(c1O)C2`, -14.2% [at 11.4 µM].

As for `COc1cc(NC(=O)c2c(F)cccc2F)nc(OC)n1`, the AC50 was 20 µM (active). The same measure, in the same setting: with `COC(=O)c1c(NC(C)=O)sc(Cc2ccccc2)c1C` the figure was 1.58 µM (active). Take `CC(=O)N[C@H](c1ccccc1)[C@@]1(C)C[C@@H]1[C@@H](C)C(=O)Nc1ccc2ccccc2c1`: the AC50 was 15.8 µM (active). Take `CN(C)c1ccc(O)c2c1C[C@H]1C[C@H]3[C@@H](N(C)C)C(=O)C(C(N)=O)=C(O)[C@]3(O)C(=O)C1=C2O`: the activity, negative = inhibition was -5.13% [at 25.6 µM].

For `CC(=O)N1CCc2cc(S(=O)(=O)CCC(=O)Nc3c(C)n(C)n(-c4ccccc4)c3=O)ccc21`, the “activity, negative = inhibition” value was -24.8%. Same read-out and setting: with `CCc1nnc(NC(=O)CSc2ncnc3c2cnn3-c2ccc(OC)cc2)s1` the figure was -0.31%. Regarding `Clc1ccccc1CSc1nnc(/C=C/c2ccccc2)o1`, the AC50 is 1.26 µM (active). On the same count and under the same terms, for `Cc1cc(NC(=O)c2ccco2)ccc1-n1cnnn1` the value was 14.1 µM (active). Take `CCOC(=O)CCc1c(C)nc2ncnn2c1C`: the “activity, negative = inhibition” value is -15.3%. Same read-out and setting: with `C[C@@H]1CC[C@H]2C(=O)N3[C@@H](CC[C@@H](C)[C@@H]3c3ccc(Br)cc3)C(=O)N2[C@@H]1c1ccc(Br)cc1` the figure was -18.2% [at 11.4 µM].

Consider `CCOC(=O)C1=NOC(CNC(=O)C2=NOC(CNC(=O)c3c(-c4ccccc4Cl)noc3C)C2)C1` (stereo not drawn), for which the “activity, negative = inhibition” value is 2.92%. For the molecule `N[C@H](CCC(=O)NCS(=O)(=O)O)C(=O)O`, the “activity, negative = inhibition” value was -1.79%.

For the molecule `O=C(NCc1ccccc1)C(c1ccc(F)cc1)N(Cc1ccco1)C(=O)c1ccccn1` (stereo not drawn), the “activity, negative = inhibition” value is 4.4%. Same read-out and setting: for `c1ccc2sc(NC3=NCN(C4CCCCCC4)CN3)nc2c1` the value was -20.1%. For the molecule `COc1ccc(NC(=O)CCNS(=O)(=O)c2ccc3c(c2)CCC(=O)N3)cc1`, the “activity, negative = inhibition” value is 0.443%. Turning to `Cc1cc(C)cc(-n2c(O)c(C=NC3CCS(=O)(=O)C3)c3ccccc3c2=O)c1` (stereo not drawn), the “activity, negative = inhibition” value is 1.41%. Consider `Cc1nn(C)c(C)c1CNC(=O)c1cnn2c1NC(c1ccccc1)CC2C(F)(F)F` (stereo not drawn), for which the “activity, negative = inhibition” value was -12.3%.

`N#CCCn1c(=O)cnc2cnc(N3CCOCC3)nc21`: the half-maximal activity concentration (AC50) is 10 µM (active). As for `CNc1ncnc2ccc(-c3ccccc3C#N)cc12`, the AC50 was 1 µM (active).

Consider `COc1ccc(N=C2S/C(=C\c3ccc(C)s3)C(=O)N2CC(C)C)cc1`, for which the “activity, negative = inhibition” value was -5.67%. Regarding `CS(=O)(=O)N1CCC2(CC1)CN(c1ncccn1)C2`, the “activity, negative = inhibition” value was 16.3%.

Regarding `CCOC(=O)Cc1csc(NC(=O)c2ccc(S(=O)(=O)N3CCCCC3)cc2)n1`, the AC50 was 15.8 µM (active). `CCC1CCc2c(c3ccccc3[nH]c2=O)O1` (stereo not drawn): the AC50 is 0.562 µM (active).

Consider `CC/C=C\CC[C@H](O)C1=CCCCC1=O`, for which the activity, negative = inhibition was -2.33% [at 11.4 µM].
